Experimental data from PubChem BioAssay AID1159580 (chemical genetic matrix, 2015).
The whole screen tested about 5,500 compounds, of which about 2,000 (36%) were called active. Inconclusive results (about 18%) are left out. No stated cut-off is given here; in the data, active means normalized growth mostly below about 0.91 (no sharp cut-off); inconclusive means no clear call, values can overlap the other calls; inactive means mostly above about 0.92. The list shows a part of the results.

Assay: chemical genetic growth profiling, strain panel (AID 1159580);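 further: tested at 20 µM; growth read once vehicle control cultures reached saturation at 30 °C; 1 = growth at the plate median or of vehicle wells; lower values mean less growth of the strain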
Settings: growth OD

Measured: normalized growth

CCOC(=O)c1c(Nc2ccccc2)sc([N+](=O)[O-])c1N
active: S. cerevisiae deletion strains, locus YLR085C, strain ARP6, active compounds read low 0.762 | S. cerevisiae deletion strains, locus YMR307W, strain GAS1, active compounds read low 0.66 | S. cerevisiae deletion strains, locus YPL241C, strain CIN2, active compounds read low 0.849
inactive: S. cerevisiae deletion strains, locus YAL013W, strain DEP1, active compounds read low 0.941 | S. cerevisiae deletion strains, locus YBR229C, strain ROT2, active compounds read low 1.01 | S. cerevisiae deletion strains, locus YDL101C, strain DUN1, active compounds read low 1.02 | S. cerevisiae deletion strains, locus YDR150W, strain NUM1, active compounds read low 0.969 | S. cerevisiae deletion strains, locus YEL061C, strain CIN8, active compounds read low 0.985 | S. cerevisiae deletion strains, locus YGR078C, strain PAC10, active compounds read low 0.985 | S. cerevisiae deletion strains, locus YHR030C, strain SLT2, active compounds read low 0.743 | S. cerevisiae deletion strains, locus YHR087W, strain rtc3, active compounds read low 0.98 | S. cerevisiae deletion strains, locus YJR043C, strain POL32, active compounds read low 0.956 | S. cerevisiae deletion strains, locus YJR075W, strain HOC1, active compounds read low 0.949 | S. cerevisiae deletion strains, locus YKL190W, strain CNB1, active compounds read low 0.977 | S. cerevisiae deletion strains, locus YLR039C, strain RIC1, active compounds read low 0.964 | S. cerevisiae deletion strains, locus YLR058C, strain SHM2 (second series), active compounds read low 1 | S. cerevisiae deletion strains, locus YLR262C, strain YPT6, active compounds read low 0.965 | S. cerevisiae deletion strains, locus YML094W, strain GIM5, active compounds read low 0.961 | S. cerevisiae deletion strains, locus YMR219W, strain ESC1, active compounds read low 0.998 | S. cerevisiae deletion strains, locus YMR263W, strain SAP30, active compounds read low 0.931 | S. cerevisiae deletion strains, locus YNL153C, strain GIM3, active compounds read low 0.986 | S. cerevisiae deletion strains, locus YNL298W, strain CLA4 (second series), active compounds read low 0.917 | S. cerevisiae deletion strains, locus YNL322C, strain KRE1, active compounds read low 0.985 | S. cerevisiae deletion strains, locus YNR030W, strain Alg12, active compounds read low 0.952 | S. cerevisiae deletion strains, locus YPL055C, strain LGE1, active compounds read low 0.846 | S. cerevisiae deletion strains, locus YPR135W, strain CTF4, active compounds read low 0.783 | S. cerevisiae strains, strain wild type, active compounds read low 0.977
